We go through eleven compounds from PubChem BioAssay.

Results filed as inconclusive are left out. For some assays here: Entries with a potency or affinity are not part of this list. Calls of active or inactive are those of the source.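 Rule for the calls, unless noted: active = thallium flux through the channel raised or lowered by more than 3 SD from vehicle-only wells, actives on both sides; inactive = the rest.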

The nature of assay [1]: polyglutamine-triggered caspase-3 activation inhibitors, cell-based (AID 1583). The following applies: polyglutamine-induced caspase-3 activation, cell assay; stronger effect = higher value;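 tested at 10 µM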.
Assay [2] is described as follows: rescue of polyQ-huntingtin neuronal dysfunction in worms, whole organism, C. elegans mechanosensory neurons, N-terminal huntingtin (AID 1599). The following applies: touch response, stronger effect = higher value.
The nature of assay [3]: enhancers of glutamate uptake in motor neurons, MN-1 cell line (AID 1612).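 Note: tested at 1 µM final; 0% = mean of DMSO vehicle wells on each plate; positive means more glutamate uptake than control and negative means less.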 The following applies: MN-1 motor neuron cells, stronger effect = higher value.
Assay [4] can be described thus: reducers of polyQ inclusions in PC12 cells, cell-based, NGF-treated PC12, GFPQ80 (AID 1614).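 Note: lower means fewer inclusions and 0 means no inclusions at all.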 The following applies: PC12 NGF-treated GFP-polyQ80 inclusion reduction.
Assay [5] in a line: suppressors of polyglutamine aggregation in yeast, 75Q-TubH (AID 1616). The following applies: S. cerevisiae 75Q-TubH polyglutamine aggregation suppression; stronger effect = higher value.
A short description of assay [6]: circadian clock period modulators, cell-based, LOPAC library, luminescence reporter (AID 2774; call rule not given here;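 note: values are relative to mean of DMSO wells on each plate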). The following applies: circadian reporter cells, at 7 µM, actives lie on both sides.
Assay [7] has as its system Hepatitis C virus NS3 helicase. The assay can be described thus: HCV NS3 helicase inhibitors, primary screen, biochemical, fluorescence polarization, LOPAC1280 library (AID 687035; in the data active = inhibition above about 37%). The following applies: Purified HCV NS3 helicase, Cy5-dT15 ssDNA binding fluorescence polarization; stronger effect = higher value; concentration not given here. A general note: Polarisation of emitted light reports the rotation of a fluorescent probe.

A short description of assay [8]: Cy5 fluorescence quenching or enhancement artefacts, artefact control for HCV NS3 helicase inhibitor project, biochemical, LOPAC1280 (AID 687037; call rule not given here). The following applies: Cy5-DNA-NS3h complex fluorescence interference counterscreen. (In general: Counterscreens check selectivity or assay interference.)
Assay [9] relates to Aerobactin synthetase IucA (Klebsiella pneumoniae, hypervirulent). The experiment in a line: IucA enzyme inhibition, biochemical, LOPAC library, absorbance readout (AID 1346212; call rule not given here;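 note: 100% = no compound wells and 0% = no enzyme wells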). The following applies: IucA enzyme assay, absorbance (OD) readout; stronger effect = lower value;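 tested at 8 µM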.
The nature of assay [10]: phospholipid biosynthesis inhibitors in animal cells, primary screen, cell-based, LOPAC library, screen 4 (AID 1347384; call rule not given here). The following applies: phospholipid biosynthesis inhibition screen, at 10 µM.
The nature of assay [11]: Cy5 fluorescence interference with SSB-bound oligo, artefact control for HCV NS3 helicase inhibitor project, biochemical, NIH Clinical Collection, E. coli SSB (AID 743268; call rule not given here).
Assay [12] deals with Hepatitis C virus NS3 helicase. The experiment in a line: HCV NS3 helicase inhibitors, primary screen, biochemical, fluorescence polarization, NIH Clinical Collection (AID 743270; call rule not given here). The following applies: NS3 helicase binding to Cy5-dT15 DNA, stronger effect = higher value, concentration not given here.
Assay [13] is described as follows: modulation of C. elegans fzo-1 (AID 1259413; call rule not given here;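 note: fzo-1 mutant C. elegans worms in liquid wells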). The following applies: C. elegans fzo-1 modulator screen, mean read-out; stronger effect = higher value.
The test system of assay [14] is F380Y. The experiment in a line: modulators of BK channel variants, profiling panel, selectivity assay, cell-based, U2OS BacMam, thallium flux, beta subunits (AID 1259406).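 Note: initial slope of Thallos dye fluorescence rise after thallium is added; log ratio against the mean of 0.3% DMSO vehicle wells on the same plate.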 The following applies: at 30 µM.
For assay [15], the system named is F380Y/beta2Delta. The assay is described as above. The following applies: at 30 µM.
The test system of assay [16] is R275C. Described as above. The following applies: at 30 µM.
Assay [17] concerns R275C/beta1. The description is as above. The following applies: at 30 µM.
The subject of assay [18] is R275C/beta2Delta. Described as above. The following applies: at 30 µM.
Assay [19] is described as follows: hESC survival regulators, cell-based (AID 493140; call rule not given here;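 note: cells exposed to compounds for four days before counting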). The following applies: human embryonic stem cell survival screen; stronger effect = higher value.
The target of assay [20] is ATP-dependent translocase ABCB1 (Homo sapiens) (UniProt P08183). The experiment in a line: MDR1 (ABCB1) efflux transporter inhibition, cell-based (AID 377; in the data active = fluorescence slope change above about 50%). The following applies: MDR1-expressing cells, fluorescent substrate accumulation slope; stronger effect = higher value; concentration not given here.
Chain of ATP-dependent translocase ABCB1 (Homo sapiens) (P08183 whole entry, looked up): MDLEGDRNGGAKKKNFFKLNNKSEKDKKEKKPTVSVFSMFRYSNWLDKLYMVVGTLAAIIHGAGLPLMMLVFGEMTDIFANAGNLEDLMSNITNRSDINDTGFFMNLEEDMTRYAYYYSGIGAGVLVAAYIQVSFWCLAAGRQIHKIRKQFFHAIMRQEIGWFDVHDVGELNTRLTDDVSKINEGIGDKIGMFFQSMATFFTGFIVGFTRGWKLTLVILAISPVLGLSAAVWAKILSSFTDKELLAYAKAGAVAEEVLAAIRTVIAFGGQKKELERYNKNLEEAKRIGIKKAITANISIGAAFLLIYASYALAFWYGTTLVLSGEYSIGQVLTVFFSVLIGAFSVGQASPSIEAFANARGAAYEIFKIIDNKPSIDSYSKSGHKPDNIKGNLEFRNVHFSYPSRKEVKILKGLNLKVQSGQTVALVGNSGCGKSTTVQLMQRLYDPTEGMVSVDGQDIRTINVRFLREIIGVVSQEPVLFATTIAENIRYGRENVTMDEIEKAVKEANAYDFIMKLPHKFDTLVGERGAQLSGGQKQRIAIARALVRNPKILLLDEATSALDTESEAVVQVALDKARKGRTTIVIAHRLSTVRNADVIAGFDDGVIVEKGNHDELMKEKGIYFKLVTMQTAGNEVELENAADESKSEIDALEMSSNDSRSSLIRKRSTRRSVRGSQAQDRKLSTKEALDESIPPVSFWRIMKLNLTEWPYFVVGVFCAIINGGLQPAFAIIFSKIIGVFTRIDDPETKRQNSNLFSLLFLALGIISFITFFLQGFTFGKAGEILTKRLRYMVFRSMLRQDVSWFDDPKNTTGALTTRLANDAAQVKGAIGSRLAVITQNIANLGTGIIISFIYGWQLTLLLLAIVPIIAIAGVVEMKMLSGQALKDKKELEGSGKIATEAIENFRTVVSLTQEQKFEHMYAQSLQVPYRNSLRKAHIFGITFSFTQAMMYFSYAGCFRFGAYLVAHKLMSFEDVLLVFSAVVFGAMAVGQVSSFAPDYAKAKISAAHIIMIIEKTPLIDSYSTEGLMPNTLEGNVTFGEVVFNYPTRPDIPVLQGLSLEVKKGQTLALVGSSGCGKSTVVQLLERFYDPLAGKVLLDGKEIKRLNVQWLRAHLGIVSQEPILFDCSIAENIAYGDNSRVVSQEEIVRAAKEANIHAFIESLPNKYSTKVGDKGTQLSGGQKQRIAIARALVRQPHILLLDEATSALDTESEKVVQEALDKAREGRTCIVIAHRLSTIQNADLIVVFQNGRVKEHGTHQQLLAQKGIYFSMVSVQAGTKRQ

The inhibition is the relative decrease from the control value, in per cent. The remaining activity is the signal under treatment as a percentage of the control signal. Consider `Nc1ccncc1`, for which the inhibition is -15.5% in assay [1] and -4% (inactive) in assay [7]. The compound also gave a rescue above control in [2] of 26.7. Further, the glutamate uptake change in assay [3] was -9.57%. In assay [4], this compound registered an inclusion score of 2. This compound registered an aggregation suppression score in assay [5] of 1.23. Moreover, in [6], the period change is 0.07 h (inactive). The fluorescence ratio (interference) in assay [8] is 0.9 (inactive). Besides, the remaining activity in [9] is 103% (inactive). Moreover, the result in assay [10] was inactive.

Take `CCC(COC(=O)c1cc(OC)c(OC)c(OC)c1)(c1ccccc1)N(C)C` (centres undefined): the fluorescence ratio in assay [11] was 0.98 (inactive). Also, the inhibition in [12] was -1.19% (inactive). For the same compound, the mean signal in [13] is 257 (inactive). For the same compound, the log fold change Tl+ flux in assay [14] is -0.284 (active); in [15] it was -0.21 (active); in assay [16], -0.249 (active); in [17] it was -0.324 (active); in assay [18] it was -0.495 (active).

Take `CN[C@@H]1C[C@@H](c2ccc(Cl)c(Cl)c2)c2ccccc21`: in assay [6], the period change is 0.04 h (inactive). For the same compound, the inhibition was -2% (inactive) in assay [7] and -3.56% (inactive) in [12]. Besides, in assay [8], the fluorescence ratio (interference) was 0.9 (inactive). Moreover, the fluorescence ratio in assay [11] was 0.98 (inactive). Further, the mean signal in assay [13] is 207 (inactive). Also, in [9], the remaining activity was 107% (inactive). Further, the call in assay [10] was inactive. Moreover, the log fold change Tl+ flux in assay [14] was 0.0202 (inactive); in assay [15], 0.44 (active); in assay [16], -0.12 (active); in assay [17], 0.445 (active); in assay [18] it was 0.134 (active).

In the case of `CN1C(=O)CN=C(c2ccccc2)c2cc([N+](=O)[O-])ccc21`, the fluorescence ratio in assay [11] was 1.07 (inactive). For the same compound, the inhibition in assay [12] was 5.94% (inactive). Moreover, in [13], the mean signal is 228 (inactive). In addition, the log fold change Tl+ flux is 0.0275 (inactive) in assay [14]; 0.0676 (inactive) in assay [15]; -0.00261 (inactive) in assay [16]; -0.0104 (inactive) in assay [17]; 0.0315 (inactive) in [18].

As for `O=C(O)C(Cl)Cl`, the fluorescence ratio in assay [11] is 0.97 (inactive). The inhibition in assay [12] is -0.4% (inactive). In assay [13], the mean signal is 259 (inactive). The log fold change Tl+ flux in assay [14] was -0.0365 (inactive); in assay [15], -0.00825 (inactive); in assay [16], -0.098 (inactive); in [17] it was 0.0188 (inactive); in assay [18], -0.00393 (inactive).

For the compound `CN[C@@H](C)[C@H](O)c1ccccc1`, the period change in assay [6] was -0.07 h (inactive).

In the case of `CCOC(=O)c1cncn1C(C)c1ccccc1` (centres undefined), the survival in [19] is 6.08 (inactive). The log fold change Tl+ flux was -0.00492 (inactive) in [14]; 0.0219 (inactive) in [15]; -0.00746 (inactive) in assay [16]; 0.0125 (inactive) in [17]; 0.0301 (inactive) in [18].

`CN(C)C(=O)Oc1cc(OC(=O)N(C)C)cc(C(O)CNC(C)(C)C)c1` (centres undefined): the fluorescence slope change in [20] is 19% (inactive). Also, in assay [19], the survival is 12.5 (inactive).

As for `CN1C(=O)COc2c(C(=O)NC3CN4CCC3CC4)cc(Cl)cc21` (centres undefined), the fluorescence ratio in [11] is 1.03 (inactive). Moreover, in [12], the inhibition was 2.77% (inactive). Also, the mean signal in assay [13] is 219 (inactive). Also, the log fold change Tl+ flux in assay [14] is 0.054 (inactive); in [15] it was 0.0242 (inactive); in assay [16], -0.0315 (inactive); in assay [17], 0.0279 (inactive); in [18], -0.00752 (inactive).

With `CN1CCN(C(=O)O[C@H]2c3nccnc3C(=O)N2c2ccc(Cl)cn2)CC1`, in assay [11], the fluorescence ratio was 1 (inactive). Also, the inhibition in assay [12] was -4.09% (inactive). In addition, in assay [13], the mean signal is 290 (active). Moreover, the log fold change Tl+ flux in assay [14] was -0.0134 (inactive); in assay [15], 0.0361 (inactive); in assay [16], 0.0376 (inactive); in assay [17], 0.0325 (inactive); in assay [18], 0.0513 (inactive).

In the case of `C[C@]12CC[C@H](O)CC1=CC[C@@H]1[C@@H]2CC[C@]2(C)C(=O)CC[C@@H]12`, in assay [11], the fluorescence ratio is 0.94 (inactive). The inhibition in [12] was 0.66% (inactive).
